Active and inactive are the calls of the source. The call rests on the fitted dose curve; in most records, active means well fitted activation curve with a large enough effect; inconclusive means small, poorly fitted or top-dose-only effect; inactive means no such curve, though single readings can be large or run the other way.
Test: Confirmatory qHTS for Identification of Small Molecule Activators of Huntingtin-Antisense Promoter Activity
Conditions: HEK293 HTT-AS promoter firefly luciferase reporter, 24 h; series mostly up to 57.5 µM; activity change, positive = activation: at the top concentration
Method in brief: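 2,500 luciferase reporter HEK293 cells/well; 24 h culture; cpds up to 57.5 uM final, PTC124 50 uM ctrl; 24 h, 37C; Dual-Glo FLuc reagent, 10 min RT; lum. Norm.: vehicle 0%, zero RLU -100%.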
Potency means the concentration at half of the fitted maximal effect.

Activity change, positive = activation, inactive:
C#CCOc1ccc(-c2nnc(Nc3cccc(C)c3)c3ccccc23)cc1 -44.5%
CC(C)c1nc2ccc(C(=O)NCCCN3CCN(c4cccc(Cl)c4)CC3)cc2o1 -39%
Cc1cc(Nc2cccc(C(F)(F)F)c2)nc2ccc(NC(=O)c3cccnc3)cc12 -71.9%
COc1ccc(Cn2c(SCc3ccc(C(=O)NC4CCCCC4)cc3)nc3ccncc32)cc1 -30.4%
CCN1c2ccccc2-c2nc(SCC(=O)Nc3cc(F)ccc3F)ncc2S1(=O)=O -31.3%
Cc1cc(NC(=O)c2cc(Cl)ccc2Cl)ccc1-c1cc2ccccc2oc1=O -43.5%
CSc1ncc(Cl)c(C(=O)Nc2ccc(S(=O)(=O)N3CCC(C)CC3)cc2)n1 -31.6%
Cc1ccc(C)c(NC(=O)C(=O)NCC(c2cccnc2)N2CCN(c3ccc(F)cc3)CC2)c1 (stereo not given) -47.4%
Cc1ccc(CN2CCC(CNC(=O)c3cnn(-c4ccccc4Cl)c3C3CCN(C(=O)OC(C)(C)C)CC3)CC2)cc1 -30.1%
COc1ccc(C(=O)CN2CCN(S(=O)(=O)c3ccc(C(C)C)cc3)CC2)cc1 -34.7%
O=C(COCc1cc(-c2ccc3c(c2)OCO3)on1)N1CCN(c2cccc(C(F)(F)F)c2)CC1 -23.9%
COc1cc2c(cc1OC)C(COc1ccc(C(C)C)cc1)N(C(=O)COc1ccccc1)CC2 (stereo not given) -20.4%
COc1ccc(NC(=O)c2ccc(-c3nc(CSc4ccc(C)cc4)c(C)o3)cc2)cc1Cl -52.9%
Cc1ccc(CNS(=O)(=O)c2ccc(N3CCCCS3(=O)=O)cc2)cc1 -83.1%

Potency, active:
CC(=O)c1ccc(NS(=O)(=O)c2ccc3[nH]c(=O)[nH]c3c2)cc1 7.57 µM

— PubChem BioAssay AID1508622 (National Center for Advancing Translational Sciences (NCATS), 2021)
